Molecules are shown by their SMILES. Records with an inconclusive call do not appear. A call without a number means that no potency is given here. Active and inactive are the calls of the source. Calls come from the whole dose curve; as a rule, active = well fitted cell-killing curve with a large enough effect in the repeat runs; inconclusive = weak or mixed curves, or effect the other way; inactive = no such curve, though single readings can be large or run the other way.

The test can be described thus: qHTS assay to identify small molecule agonists of the vitamin D receptor (VDR) signaling pathway - cell viability counter screen (AID 743224). Note: nearly all actives have a fitted effect of over 50% in size. Conditions: VDR-bla HEK293T viability, CellTiter-Glo luminescence, 16 h; series mostly up to 62.6 µM; activity change, negative = cytotoxicity: at the top concentration. The source says:
U.S. Tox21 Program National Center for Advancing Translational Sciences [NCATS] NIH Chemical Genomics Center [NCGC] U.S. Environmental Protection Agency [EPA] National Institutes of Environmental Health Sciences [NIEHS] National Toxicology Program [NTP] U.S. Food and Drug Administration [FDA] Tox21 Assay Overview: The vitamin D receptor (VDR), a member of nuclear hormone receptor superfamily, plays a critical role in calcium homeostasis and bone metabolism. It is also involved in cell differentiation and growth, and thrombogenicity. […] The cytotoxicity of the Tox21 compound library against the VDR-bla cell line was tested in parallel by measuring the cell viability using CellTiter-Glo assay (Promega, Madison, WI) in the same wells.
Tox21 Assay Protocol Summary: VDR-bla cells were dispensed at 2,000 cells/6 uL/well into black wall/clear-bottom 1536-well plates using a Multidrop Combi (Thermo Fisher Scientific, Waltham, MA) dispenser. After the assay plates were incubated at a 37C and 5% CO2 for 4 h, 23 nL of compounds dissolved in DMSO, positive controls or DMSO only was transferred to the assay plate by a Pintool station (Kalypsys, San Diego, CA). The plates were incubated at 37C and 5% CO2 for 16 h. After 1 uL of LiveBLAzerTM B/G FRET substrate was added using a Bioraptr Flying Reagent Dispenser (FRD) workstation (Beckman Coulter, Indianapolis, IN, USA), the plates were incubated at room temperature for 2 h, and fluorescence intensity was measured by an Envision plate reader (PerkinElmer, Shelton, CT). For cell viability readout that measures cytotoxicity, 3 ul/well of CellTiter-Glo reagent was added into the assay plates using a FRD. After 30 min incubation at room temperature, the luminescence intensity in the plates was measured using a ViewLux (PerkinElmer) plate reader.
Background: qHTS replaces the single test concentration by a dilution series.
As to `CCCCCCCCCC`, the Potency result was “inactive”.
On the same count and under the same terms, in the case of `O=C(O)c1cc(C(=O)O)cc(S(=O)(=O)O)c1` it was “inactive”; in that of `CC1=CC(=O)NS(=O)(=O)O1`, “inactive”; in that of `O=S(=O)(O)c1ccc2ccccc2c1`, “inactive”.
Same read-out and setting: in the case of `CCCCCC(N)=O` it was “inactive”; in that of `CCOC(=O)NNc1nncc2ccccc12`, “inactive”.
Take `O=C(OCCOCCOC(=O)c1ccccc1)c1ccccc1`: the Potency result was “inactive”.
As for `CC(=O)Nc1cccc(O)c1`, the Potency entry was “inactive”.
The same measure, in the same setting: under `Cc1occc(=O)c1O` stands “inactive”.
The same measure, in the same setting: in the case of `OC[C@H]1O[C@@](CO)(O[C@H]2O[C@H](CO)[C@@H](O)[C@H](O)[C@H]2O)[C@@H](O)[C@@H]1O` it was “inactive”.
The same measure, in the same setting: under `CC(=O)CC(=O)Nc1ccccc1C` stands “inactive”.
For the compound `C[C@H]1C[C@@H]2[C@H]([C@@H](O)C[C@@]3(C)[C@H]2CC[C@]3(O)C(=O)CO)[C@@]2(C)C=CC(=O)C=C12`, the Potency result is “inactive”.
Still for that read-out and setting: under `O=P(OC(CCl)CCl)(OC(CCl)CCl)OC(CCl)CCl` stands “inactive”.
Take `O=C(O)c1cc(O)c(O)c(O)c1`: the “activity change, negative = cytotoxicity” value was 0.778% (inactive).
Consider `CCC(O)OCCCOC` (stereo not given), for which the Potency entry was “inactive”.
Still for that read-out and setting: under `CCc1ccc(CCOc2ccc(CC3SC(=O)NC3=O)cc2)nc1` (stereo not given) stands “inactive”.
The same measure, in the same setting: under `c1ccc2c(c1)ccc1ccccc12` stands “inactive”; under `Oc1cccc2ccccc12`, “inactive”.
As to `NNc1nncc2ccccc12`, the “activity change, negative = cytotoxicity” value is -0.989% [at 29.1 µM] (inactive).
In the case of `COc1ccc2cc([C@H](C)C(=O)O)ccc2c1`, the Potency entry was “inactive”.
Take `C#C[C@]1(O)CC[C@H]2[C@@H]3CCC4=CC(=O)CC[C@@H]4[C@H]3CC[C@@]21C`: the “activity change, negative = cytotoxicity” value was 2.39% (inactive).
Consider `OCc1cccnc1`, for which the Potency result was “inactive”.
Turning to `Cc1ccc(S(N)(=O)=O)cc1`, the Potency entry is “inactive”.
Regarding `O=[N+]([O-])c1ccc(/C=C/c2ccc([N+](=O)[O-])cc2S(=O)(=O)O)c(S(=O)(=O)O)c1`, the Potency result was “inactive”.
For `Cc1ccc(N(C)C)cc1`, the Potency result was “inactive”.
Regarding `CN(C)CCC(c1ccc(Cl)cc1)c1ccccn1` (stereo not given), the Potency result is “inactive”.
On the same count and under the same terms, under `CCCCCCCCCCCCCCO` stands “inactive”.
On the same count and under the same terms, in the case of `CCN(CC)c1ccc(C(=O)c2ccccc2C(=O)O)c(O)c1` it was “inactive”; in that of `O=C(O)c1ccc2c(c1)C(=O)OC2=O`, “inactive”; in that of `CCCCCCCC(=O)OC`, “inactive”.
For `CC[C@H](C)C(=O)O[C@H]1C[C@@H](C)C=C2C=C[C@H](C)[C@H](CC[C@@H]3C[C@@H](O)CC(=O)O3)[C@H]21`, the “activity change, negative = cytotoxicity” value is -4.33% (inactive).
As to `CCC(O)OC(O)CC` (stereo not given), the Potency result was “inactive”.
Consider `CCCCCCOCCO`, for which the Potency result was “inactive”.
With `CCCCCCCCCCCCS`, the Potency entry was “inactive”.
In the case of `CCCCC(CC)COC(=O)CCCCC(=O)OCC(CC)CCCC` (stereo not given), the Potency entry was “inactive”.
On the same count and under the same terms, under `Cc1cc(C)c(C)cc1C` stands “inactive”.
With `CC(C)c1ccc(S(=O)(=O)O)cc1`, the Potency entry was “inactive”.
Same read-out and setting: in the case of `COc1ccc(NC(C)=O)cc1N` it was “inactive”.
The same measure, in the same setting: in the case of `CN(C)CCC(c1ccccc1)c1ccccn1` (stereo not given) it was “inactive”; in that of `CC(=O)c1ccccc1`, “inactive”.
